Hit rate of the full screen: of about 100,000 compounds, about 770 (0.77%) were called active. Only a selection was taken, and actives are over-represented in it overall. Values without a mark were called inactive. No stated cut-off is given here; in the data, active means inhibition above about 50%; inactive means the rest.
Molecular target: Gag-Pol polyprotein (Human immunodeficiency virus type 1 group M subtype B (isolate HXB2)) (UniProt P04585)
Test: RNase H inhibition, HIV 1 Gag Pol polyprotein, FRET biochemical assay, screening (AID 372)
Conditions: HIV-1 RT RNase H, FRET RNA/DNA substrate fluorescence; at 10 µM; hits give high values

| Compound | inhibition |
| --- | --- |
| COc1ccc(OC)c(NC(=O)COc2ccc(Cl)c(C)c2)c1 | 15% |
| COc1ccc(Br)cc1/C=C1\SC(N2CCCC2)=NC1=O | 19% |
| C=CCN1C(=O)/C(=C/c2cc(C)n(-c3ccc(C(=O)O)cc3C)c2C)C(=O)NC1=S | 6% |
| Cc1cccc(C)c1NC(=S)NC(=O)c1ccccc1 | 7% |
| c1ccc(-c2onc3ccc(Oc4ccc5noc(-c6ccccc6)c5c4)cc23)cc1 | 19% |
| O=C(N/N=C/c1ccc(Cl)cc1Cl)c1cc(Br)ccc1O | 0% |
| CCOC(=O)C1=C(C)N=c2s/c(=C\c3ccc(-c4ccc(OC)cc4[N+](=O)[O-])o3)c(=O)n2C1c1ccc(OC)cc1 (centres undefined) | 0% |
| COc1ccc(-c2csc(/C(C#N)=C/c3ccc(O)c(O)c3)n2)cc1OC | 84% (active) |
| CCC(=O)Nc1ccc(NC(=S)NC(=O)c2ccco2)cc1 | 0% |
| COc1cc(/C=N/NC(=O)COc2ccc(C(C)(C)CC(C)(C)C)cc2[N+](=O)[O-])ccc1OC(=O)c1ccc([N+](=O)[O-])cc1 | 28% |
| O=C(COc1ccc(Cl)cc1Br)Nc1ccc2c(c1)OCCO2 | 36% |
| COc1ccc(C(=O)Nc2ccc(Cc3ccc(NC(=O)c4ccc(OC)cc4)cc3)cc2)cc1 | 52% (active) |
| COc1ccc(OC)c(NC(=O)C(=O)NCc2ccncc2)c1 | 26% |
| COc1ccc(N2C(=O)NC(=O)/C(=C/c3ccc(I)o3)C2=O)cc1 | 11% |
| Cc1ccc(N(CC(=O)NCCOc2ccc(F)cc2)S(=O)(=O)c2ccccc2)cc1C | 5% |
| Cc1ccc2cccc(OS(=O)(=O)c3ccccc3C)c2n1 | 58% (active) |
| Cc1ccccc1N1C(=O)/C(=C\c2ccco2)C(=O)N(c2ccccc2)C1=S | 49% |
| COc1ccc(OC(C)C(=O)Nc2ccc(F)cc2)cc1 (centres undefined) | 0% |
| Cc1cccc(C2=N/C(=C/c3ccc([N+](=O)[O-])cc3)C(=O)N2c2ccc(O)cc2)c1 | 44% |
| O=C(COc1ccccc1Br)N/N=C/c1ccccc1 | 3% |

| Compound | inhibition |
| --- | --- |
| O=c1[nH]c(=O)n(Cc2ccccc2)c(O)c1C=Nc1ccc(F)cc1 | 22% |
| Fc1ccc(Br)cc1SCCc1ccccn1 | 0% |
| Cc1ccc(NS(=O)(=O)c2cc(Cl)ccc2Cl)c(Br)c1 | 51% (active) |
| CCOc1cc(C=O)cc(Br)c1OCc1ccc([N+](=O)[O-])cc1 | 28% |
| COc1ccccc1NC(=O)C(=O)NCc1ccc(C)cc1 | 57% (active) |
| CC(C)(C)c1ccc(C(=O)NC2CCCC2)cc1 | 2% |
| Cc1ccc(-n2nc3cc(C)c(NC(=O)c4ccc(Cl)cc4Cl)cc3n2)cc1 | 1% |
| COc1ccc(Cl)cc1C(=O)Nc1sc(C)c(C)c1C#N | 74% (active) |
| CCN1C(=O)c2cccc3c(NC(=O)c4cc([N+](=O)[O-])ccc4Cl)ccc1c23 | 5% |
| COc1ccc2c(c1)C1C=CCC1C(C(=O)O)N2 (centres undefined) | 25% |
| O=C(Nc1ccc(-c2nc3ccc(NC(=O)c4ccccc4)cc3[nH]2)cc1)c1ccccc1 | 4% |
| O=C(NNC(=O)c1cccc(C#Cc2ccccc2)c1)c1ccc(Br)cc1 | 46% |
| Cc1ccc(C)c(NC(=S)NC(=O)c2ccc(C)c([N+](=O)[O-])c2)c1 | 33% |
| Cc1ccc(N2C(=O)c3cccnc3C2=O)cc1C | 50% (active) |
| O=C(NC(=S)Nc1ccc(-c2nc3ncccc3o2)cc1)c1cccc(Cl)c1 | 59% (active) |
| Nc1c(Cl)cc2c(c1Oc1ccccc1)C(=O)c1ccccc1C2=O | 8% |
| Oc1ccccc1N=Cc1c(O)c(I)cc2oc3c(c12)CCCC3 | 14% |
| COc1ccc(C(=O)Nc2ccc(NC(=O)c3ccccc3)cc2)cc1[N+](=O)[O-] | 23% |
| COC(=O)c1ccc(COc2ccc3c(c2)oc(=O)c2ccccc23)cc1 | 48% |
| COc1ccc(OC)c(C2C(C(C)=O)=C(O)C(=O)N2CC2CCCO2)c1 (centres undefined) | 0% |

| Compound | inhibition |
| --- | --- |
| O=c1[nH]c(-c2cccc(O)c2)nc2sc3c(c12)CCCC3 | 22% |
| CCOc1ccc(/C=C2\SC(=S)N(Cc3ccccc3)C2=O)c(OCC)c1 | 12% |
| CCC(C)NC(=O)CSCc1ccccc1Cl (centres undefined) | 0% |
| COC(=O)c1ccccc1NC(=O)c1cc(=O)[nH]c2ccccc12 | 1% |
| COc1cc(/C=N/n2cnnc2)ccc1OCCSc1ccc(C)cc1 | 15% |
| COc1ccc(C(=O)c2ccc(Cl)cc2Cl)cc1 | 15% |
| O=C(O)/C=C\C(=O)Nc1ccc(N2CCOCC2)c(C(=O)O)c1 | 5% |
| N#Cc1cnn(-c2ccc3ccccc3c2)c1N | 5% |
| COc1ccc(C(=O)NC(=S)Nc2ccc(-c3nc4ccc(C)cc4o3)cc2)cc1Br | 60% (active) |
| COC(=O)C1=C(C)N(Cc2ccccc2)C(=O)/C1=C\c1ccccc1Cl | 51% (active) |
| CC(Nc1cc(N2CCN(C)CC2)ccc1[N+](=O)[O-])c1ccc(Br)cc1 (centres undefined) | 9% |
| O=C(COC(=O)c1ccc2c(c1)OCCO2)c1ccc(-c2ccccc2)cc1 | 14% |
| COc1ccc2c(c1)-c1c(ssc1=S)C(C)(C)N2C(=O)c1ccccc1OC | 60% (active) |
| COc1ccc(OCCOCCOc2c(OC)cccc2OC)cc1 | 11% |
| CC(=O)Oc1ccc(C(=O)Nc2cccc([N+](=O)[O-])c2C)cc1 | 6% |
| O=C(Nc1nnc(CSCc2ccccc2Cl)s1)Nc1ccc(Cl)cc1Cl | 46% |
| COc1ccc(CSCC(=O)N/N=C/c2c(Cl)cccc2Cl)cc1 | 60% (active) |
| CCOc1ccc(-c2nc3cc(NC(=S)NC(=O)c4ccccc4Br)ccc3o2)cc1 | 20% |
| CC(C)c1ccccc1OCCCCN1CCCCC1 | 8% |

From PubChem BioAssay AID372 (MTDP, 2006)
